Tests used:
Assay in all cases: PBM binding z-score (relative to random genomic background probes); higher = stronger binding; sequences stand for … in GC…GCGATTGACAGCGTAGAATGAAGG
[1] = test system: PPARg:RXRa DBDmut IVT, anti-RXR (DBD mutation: RXRa K156A/R161A, NR concentration 270 nM, RXRa partner concentration 90 nM)
How it was run: (§1)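 Antibodies against each partner of ligand-free nuclear receptor dimers (one per run) detected binding on custom Agilent 4×180K protein-binding microarrays after 1 h incubation. The double-stranded probes had 34-nt variable regions carrying direct-repeat seeds, single-nucleotide variants, half-site ablations and random human genomic background sequences. Binding z-scores, from regression-normalized fluorescence, use the random background probes as reference.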

[2] = test system: PPARg:RXRa IVT, anti-PPARg (NR concentration 270 nM, RXRa partner concentration 90 nM)
How it was run: as §1

[3] = test system: PPARg DBDmut:RXRa IVT, anti-PPARg (DBD mutation: PPARg1 K132A/R137A, NR concentration 270 nM, RXRa partner concentration 90 nM)
How it was run: as §1

[4] = test system: PPARg DBDmut IVT, anti-PPARg (DBD mutation: PPARg1 K132A/R137A, NR concentration 270 nM)
How it was run: as §1

[5] = test system: PPARg homodimer (NR concentration 180 nM)
How it was run: as §1

[6] = test system: PXR:RXRa (NR concentration 270 nM, RXRa partner concentration 90 nM)
How it was run: as §1

[7] = test system: PXR homodimer (NR concentration 270 nM)
How it was run: as §1

[8] = test system: RARa:RXR (NR concentration 270 nM, RXRa partner concentration 90 nM)
How it was run: as §1

[9] = test system: RARa homodimer (NR concentration 270 nM)
How it was run: as §1

[10] = test system: RARb:RXRa (NR concentration 270 nM, RXRa partner concentration 90 nM)
How it was run: as §1

[11] = test system: RARb homodimer (NR concentration 270 nM)
How it was run: as §1

[12] = test system: RARg:RXRa (NR concentration 270 nM, RXRa partner concentration 90 nM)
How it was run: as §1

[13] = test system: RARg homodimer (NR concentration 270 nM)
How it was run: as §1

[14] = test system: RXRa DBDmut IVT, anti-RXR (DBD mutation: RXRa K156A/R161A, NR concentration 90 nM)
How it was run: as §1

[15] = test system: RXRa homodimer (NR concentration 180 nM)
How it was run: as §1

[16] = test system: THRa:RXRa (NR concentration 90 nM, RXRa partner concentration 90 nM)
How it was run: as §1

[17] = test system: THRa homodimer (NR concentration 90 nM)
How it was run: as §1

[18] = test system: VDR homodimer (NR concentration 270 nM)
How it was run: as §1

Sequence	PBM binding z-score [1]	PBM binding z-score [2]	PBM binding z-score [3]	PBM binding z-score [4]	PBM binding z-score [5]	PBM binding z-score [6]	PBM binding z-score [7]	PBM binding z-score [8]	PBM binding z-score [9]	PBM binding z-score [10]	PBM binding z-score [11]	PBM binding z-score [12]	PBM binding z-score [13]	PBM binding z-score [14]	PBM binding z-score [15]	PBM binding z-score [16]	PBM binding z-score [17]	PBM binding z-score [18]
CAAACTATGTCAAAGGTCAAAGTCGAGCCAACCA	5.12	6.61	1.88	0.733	3.54	5.93	1.52	7.09	2.38	5.1	5.04	7.01	6.39	1.75	8.43	3.81	1.14	2.88
ATCTCTAGGTATGACTCAGTTCAGTGAAGAACGC	0.262	0.638	0.456	1.61	0.371	0.877	1.49	0.389	0.624	0.243	0.676	0.285	0.329	0.685	0.0899	0.451	0.83	1.5
TCTGCTAGGTCAGATGGTCAGCTAACGAGCTGCC	2.66	2.86	0.906	-0.32	0.276	0.315	-0.95	1.22	-1.27	3.32	2.5	3.25	4.16	0.506	1.84	1.51	-0.192	-0.819
CAAACTAGGTCACAGAGGTCAAAGTGCGTGCGTA	8.28	9.04	1.58	0.779	3.18	6.72	9.97	7.47	2.13	5.4	5.64	7.46	7.84	3.65	7.66	4.92	3.02	6.01
CGTCCAAGGTCATAGGAGGTCTGTGAAGACAGAT	2.76	3.51	0.436	0.0298	2.07	4.86	1.09	4.27	0.26	5.05	3.75	5.85	5.79	3.7	6.11	4.63	2.24	2.81
GCGACTGGGGCATCAACAGGTTACCATAACTTAA	3.85	3.26	0.132	-0.496	0.784	0.139	-0.425	0.551	-0.516	0.911	1.25	0.983	0.509	0.306	0.415	0.721	-0.0396	-0.142
GGAACGACGGCAAAGTTGATAGCATCTGTCGACG	-0.332	-0.552	-0.0147	-1.18	-0.573	-0.362	-0.756	0.0195	-0.6	-0.341	-0.736	-0.162	-0.0781	-0.543	0.157	-0.802	-1.24	-0.637

— the supplement of paper PMC6555819
